This excerpt belongs to a sample that is enriched for hits.
YB-1 expression = YB-1 expression inhibition; U2OS, qRT-PCR YB-1 vs CDIP delta delta Cp, 16 h; hits give high values; zero = DMSO, each unit about twofold; delta delta Cp (YB-1 minus CDIP) (concentration not given with the values); 30,000 compounds, 0.37% hits; AID 434959;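 active = delta delta Cp rounded down to an integer at or above 3, about 3 SD of DMSO wells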;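 also: higher means less YB-1 transcript or more CDIP transcript relative to DMSO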
PD-1 reversal = activators reversing PD-1 mediated T-cell inhibition; activation, % (test concentration not listed); primary human CD4 T cells, PD-L1 beads, CellTiter-Glo 96 h; 29,000 tested, under 10 active; call rule not given here
U2OS ROS induce = cancer cell ROS induction; U2OS ROS induction, H2DCF-DA fluorescence; ROS induction (% of piperlongumine), % at 10 µM; 46,000 compounds, 2% hits; AID 624156; in the data active = ROS induction above about 79%, passing the limit was not always enough; inconclusive = no clear call, values can overlap the other calls
NOMO-1 viab = STK33 inhibitor candidate reducing NOMO-1 cell viability; AID 2330; 37,000 compounds, 7.5% hits; NOMO-1 AML viability, CellTiter-Glo luminescence, 72 h; inhibition, % (concentration not given with the values); in the data active = inhibition above about 80%; inconclusive = no clear call, values can overlap the other calls
MITF inh = blocks MITF activity; TRPM1 promoter luciferase, luminescence, 24 h; AID 2240; 37,000 compounds, 0.28% hits; inhibition, % (concentration not given with the values); in the data active = inhibition above about 85%; inconclusive = no clear call, values can overlap the other calls; inactive = below about 68%;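 also: human melanocyte line stably carrying TRPM1 promoter luciferase reporter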
A number is an active result; – = inactive; ? = inconclusive; · = no result given.

SMILES	YB-1 expression	PD-1 reversal	U2OS ROS induce	NOMO-1 viab	MITF inh
O/N=C(\Cn1cncn1)c1ccc(Cl)cc1Cl	–	–	–	–	–
Cc1ccnc(NC(c2cc(C)ccc2C)c2ccc3ccc(C)nc3c2O)c1 (configuration not stated)	·	–	–	–	–
Cc1ccc(N2C(=O)C(N3C(=O)c4ccccc4C3=O)C2c2ccc(N(C)C)cc2)cc1Cl (configuration not stated)	–	–	–	–	–
COc1cccc(NC(=O)CNC(=O)c2cccs2)c1	·	–	–	–	–
Cc1nc(SCC(=O)Nc2sc3c(c2C#N)CCCC3)nc2c1CCCC2	·	–	–	–	–
CC(=O)O[C@@H]1CC2C(C)(C)C(=O)C=C[C@]2(C)C2CC[C@@]3(C)[C@H](c4ccoc4)OC(=O)[C@H]4O[C@]43[C@@]21C (some centres not stated)	–	·	–	–	–
COC(=O)COc1cccc(NC(=O)c2ccc(NC(=O)c3ccco3)cc2)c1	·	–	?	110	–
C[C@@H]1CN([C@H](C)CO)C(=O)c2cc(NS(=O)(=O)c3ccc(F)cc3)ccc2O[C@H]1CN(C)Cc1ccc(C(=O)Nc2ccccc2N)cc1	–	–	–	–	–
C[C@@H]1CN([C@H](C)CO)C(=O)c2cccc(NC(=O)Nc3ccc(C(F)(F)F)cc3)c2O[C@@H]1CN(C)CC1CC1	–	–	–	–	–
COC(=O)c1cc(NC(=O)CSc2nc(C)cc(C)n2)cc(C(=O)OC)c1	·	–	–	114	–
Cc1ccc2c(C)c(C(=O)Nc3sc4c(c3C(=O)NCC3CCCO3)CCCC4)oc2c1 (configuration not stated)	·	·	·	114	–
CCCCN(C1=NC2CS(=O)(=O)CC2S1)c1ccc(Cl)cc1 (configuration not stated)	·	·	–	·	·
N#CC(C(=O)c1ccccc1Cl)=C1SCCCS1	–	–	–	114	–
C[C@H](CO)N1C[C@H](C)[C@H](CN(C)Cc2ccc(C(=O)Nc3ccccc3N)cc2)Oc2ccc(NS(=O)(=O)c3ccc(F)cc3)cc2C1=O	–	–	–	109.3	–
C[C@H](CO)N1C[C@H](C)[C@H](CN(C)CC2CCCCC2)Oc2ccc(NC(=O)Cc3ccccc3)cc2CC1=O	–	·	–	–	–
Cc1noc(C)c1NC(=O)N(C)C[C@@H]1Oc2ccc(NC(=O)C3CC3)cc2CC(=O)N([C@H](C)CO)C[C@H]1C	–	·	–	–	–
O=C(CSc1nnc(-c2ccccc2)c(-c2ccccc2)n1)Nc1cccc(C(F)(F)F)c1	·	–	–	–	–
C[C@@H]1CN([C@H](C)CO)C(=O)Cc2cc(NC(=O)Cc3ccccc3)ccc2O[C@H]1CN(C)CC1CCCCC1	–	–	79	–	–
COC(=O)CNC(=O)c1cn(-c2ccccc2)nc1-c1ccccc1	·	–	–	–	–
C[C@@H]1CN([C@H](C)CO)C(=O)c2cc(NS(=O)(=O)c3ccc(F)cc3)ccc2O[C@@H]1CN(C)Cc1ccc(Oc2ccccc2)cc1	–	–	–	85.6	–
Cn1c(SCC(=O)Nc2ccc(Cl)c(Cl)c2)nnc1-c1ccc(Cl)c(Cl)c1	·	·	·	106	–
CC(C)(C)c1ccc(-c2nnc(SCC(=O)Nc3ccccc3)n2-c2ccccc2)cc1	·	–	–	113	–
C[C@@H]1CN([C@H](C)CO)C(=O)Cc2cc(NS(=O)(=O)c3ccc(Cl)cc3)ccc2O[C@@H]1CN(C)Cc1ccc(-c2ccccc2)cc1	–	–	–	122	–
C[C@H]1CN([C@@H](C)CO)C(=O)c2cc(NC(=O)Nc3cccc4ccccc34)ccc2O[C@H]1CN(C)CC1CCCCC1	–	–	–	–	–
COC(=O)Nc1nc2ccc(-c3n[nH]c(=O)c4ccccc34)cc2[nH]1	–	–	–	108	–
SMILES	YB-1 expression	PD-1 reversal	U2OS ROS induce	NOMO-1 viab	MITF inh
CC(C)NC(=O)Nc1ccc2c(c1)CC(=O)N([C@H](C)CO)C[C@H](C)[C@H](CN(C)Cc1ccc(Cl)c(Cl)c1)O2	–	·	–	–	–
COc1ccc(S(=O)(=O)Nc2ccc3c(c2)C(=O)N([C@@H](C)CO)C[C@@H](C)[C@@H](CN(C)Cc2ccc(Cl)c(Cl)c2)O3)cc1	–	–	–	114	–
CC(C)NC(=O)N(C)C[C@H]1Oc2ccc(NC(=O)Nc3cccc4ccccc34)cc2C(=O)N([C@@H](C)CO)C[C@H]1C	–	–	–	–	–
N#Cc1ccc(C(=O)Cn2cc(C(F)(F)F)ccc2=O)cc1	–	–	–	–	–
COc1ccc(C)cc1NC(=O)CSc1nnc(-c2ccc(C(C)(C)C)cc2)n1C	·	–	93	–	–
Cc1ccc2c(c1)c(-c1ccccc1)c(-c1ccccc1)n2CC(O)CN1CCN(CCO)CC1 (configuration not stated)	·	–	–	90	–
COc1ccc(NC(=O)Nc2ccc3c(c2)C(=O)N([C@H](C)CO)C[C@@H](C)[C@@H](CN(C)Cc2ccc(Oc4ccccc4)cc2)O3)cc1	–	·	–	122	–
C[C@H]1CN([C@@H](C)CO)C(=O)Cc2cc(NC(=O)Nc3ccc(C(F)(F)F)cc3)ccc2O[C@@H]1CN(C)Cc1ccc(C(F)(F)F)cc1	–	–	–	126.1	–
Cc1ccc(NC(=O)CC2NCCNC2=O)cc1C (configuration not stated)	·	–	–	–	–

Assay outcomes from PubChem.
